# Screening data (PubChem BioAssay)
# Sampled rows, rich in hits. Any-hit rate of the full collection: about 7.5%.
# SMN2 splice up: enhancers of SMN2 splice variant expression | Potency, µM (titrated, usually from 46.1 µM), for the others: at the top dose activity change, positive = activation, hits mostly activators | actives 2.8% (n = 210,000) | HEK293 SMN2-luciferase splicing reporter, luminescence, 30-36 h; note: % of control where 0% means no effect; nearly all actives have a fitted effect of over 55% in size
#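 HEK293 cells carry an SMN2 minigene-luciferase reporter in which exon 7 inclusion puts luciferase in frame. Cells were seeded at 2000 cells/well, attached for 10-12 hours, then exposed to compounds for 30-36 hours at 37C before ONE-Glo luminescence.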
# Rab9 prom act: Rab9 promoter activation; Huh7 Rab9 promoter-luciferase reporter, luminescence, 24 h; Potency, µM (top dose mostly 9.22 µM), without a hit: at the highest dose activation, negative = inhibition, actives largely listed as activators; actives 2.8% (n = 320,000); note: % of control where 0% means no effect; nearly all actives have a fitted effect of over 60% in size
#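 Luciferase signal after 10 min detection reagent at ambient indicates Rab9 promoter upregulation; stably transfected Huh7 cells were treated 24 h with compound in DMSO at 37 °C, 5% CO2.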
# FLuc modulator: counter-screen for miR-21 project: firefly luciferase inhibitors or activators. P08659. purified FLuc, Km substrates, luminescence inhibition. Potency, µM (doses to about 57.5 µM), for the others: at the top dose activity change, negative = inhibition, most hits filed as inhibitors. actives 6.9% (n = 360,000);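 note: plate controls were vehicle for no effect and reference inhibitor for full effect; nearly all actives have a fitted effect of over 55% in size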
# Target sequence (P08659 whole entry, looked up): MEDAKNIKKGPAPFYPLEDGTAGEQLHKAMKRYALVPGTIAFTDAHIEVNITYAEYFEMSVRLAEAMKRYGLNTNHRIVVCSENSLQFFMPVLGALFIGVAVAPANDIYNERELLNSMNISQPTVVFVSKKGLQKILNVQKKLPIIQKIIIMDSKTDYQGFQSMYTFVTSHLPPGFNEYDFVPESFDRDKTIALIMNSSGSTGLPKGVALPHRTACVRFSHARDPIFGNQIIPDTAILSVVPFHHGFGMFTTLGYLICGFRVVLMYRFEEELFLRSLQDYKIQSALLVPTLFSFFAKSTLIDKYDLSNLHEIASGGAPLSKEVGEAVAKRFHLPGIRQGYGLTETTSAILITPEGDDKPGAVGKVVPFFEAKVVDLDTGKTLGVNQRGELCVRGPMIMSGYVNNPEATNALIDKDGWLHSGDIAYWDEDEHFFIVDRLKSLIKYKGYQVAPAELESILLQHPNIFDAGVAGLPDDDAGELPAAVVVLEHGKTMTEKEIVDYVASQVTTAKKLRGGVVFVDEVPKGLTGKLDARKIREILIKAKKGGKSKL
#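 Purified P. pyralis luciferase, 10 nM final, with Km-level 10 uM D-luciferin and 10 uM ATP in 50 mM Tris acetate pH 7.5, 10 mM Mg acetate, 0.01% Tween-20, 0.05% BSA; 6-point qHTS titration about 60 µM downward; luminescence read.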
# NPC1 prom act: activators of NPC1 promoter. Huh7 NPC1 promoter luciferase reporter, 24 h. Potency, µM (highest dose often 9.22 µM), for the others: top-dose activation, actives largely listed as activators. actives 2.4% (n = 320,000). AID 485313; note: % of control where 0% means no effect; nearly all actives have a fitted effect of over 60% in size
#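 NPC1 promoter–luciferase Huh7 cells; 24 h compound; luminescence.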
# ELG1 genotoxic: induces genotoxicity in HEK293T cells with luciferase-tagged ELG1; HEK293T ELG1-luciferase reporter, luminescence, 16 h; actives 1.3% (n = 330,000); AID 504466; Potency, µM (top dose mostly 46 µM), inactives show at the highest dose activity change, positive = activation, usual class: activators; note: % of control where 0% means no effect; nearly all actives have a fitted effect of over 60% in size
#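 DMSO vehicle served as control against compound-treated ELG1-luciferase HEK293T cells; exposure lasted 16 hr at 37 °C and 5% CO2, followed by ONE-Glo luminescence detection after 30 min.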
# KinaseGlo FLuc: blocks Kinase-Glo luciferase, a counter-screen artifact; Kinase-Glo luciferase, ATP luminescence, 8 min; Potency, µM (top dose mostly 38.3 µM), for inactives: top-dose activity change, negative = inhibition, actives largely listed as inhibitors; actives 0.28% (n = 200,000); AID 1379; note: % is set by controls: 0 for no effect and ±100 for the full control effect; nearly all actives have a fitted effect of over 60% in size
#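 Luminescence was the read-out, taken after 8-minute incubation at ambient temperature. Luciferase turned over luciferin with 10 uM ATP in imidazole pH 7.2 buffer containing KCl, MgCl2, Tween 20 and BSA.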
# Numbers without * were called inactive; ? = inconclusive; . = no result given; [ ] = remark or other dose. Calls come from the whole dose curve; as a rule, active = well fitted curve in the direction sought with a large enough effect; inconclusive = small, poorly fitted or top-dose-only effect, or another doubt; inactive = no such curve, though single readings can be large; an effect the other way counts as inactive or inconclusive. Potency is the fitted concentration of half-maximal effect.
SMILES,SMN2 splice up,Rab9 prom act,FLuc modulator,NPC1 prom act,ELG1 genotoxic,KinaseGlo FLuc
Clc1ccc(-c2cc(-c3ccccc3)on2)cc1,.,1.3µM*,0.85µM*,1.4µM*,?,.
Cc1[nH]c2ccccc2c1/C=N/NS(=O)(=O)c1ccccc1,-1%,-2%,-10%,-2%,-2%,0%
O=C(c1ccccc1)c1c[nH]c2cc3c(cc2c1=O)OCCO3,22µM*,?,?,22%,16%,-1%
COc1cccc(-c2noc(-c3cc4ccccc4oc3=O)n2)c1OC,.,.,2.7µM*,.,.,.
Cc1cccc(COc2ccc(S(=O)(=O)N3CCOCC3)cc2[N+](=O)[O-])c1,.,3%,1%,0%,5%,.
Cc1ccccc1Nc1c(-c2cccnc2)nc2ccc(Br)cn12,-29%,-6%,-1%,0%,-20%,-1%
C/C(=N/Nc1nc(-c2ccc(Cl)cc2)cs1)c1cccs1,?,?,15µM*,18%,17%,-9%
CCCCCC(=O)Nc1ccc(C2C(=O)c3ccccc3C2=O)cc1,.,2.2µM*,2.7µM*,2.8µM*,?,.
CCc1ccc(-n2nc(CO)c(C(=O)NCc3ccccn3)n2)cc1,-26%,.,?,.,.,.
COc1ccccc1Nc1nc(-c2cccc(N3C(=O)c4ccccc4C3=O)c2)cs1,6%,-4%,6.7µM*,-1%,1%,0%
CCc1ccccc1NC(=O)CN1C(=O)COc2ccc(S(=O)(=O)Nc3ccccc3)cc21,.,.,-12%,.,.,.
CCc1ccc(NCc2cc3cc4c(cc3n(CC(=O)Nc3ccc(C)cc3)c2=O)OCO4)cc1,.,.,-14%,.,.,.
O=C(/C=C/c1ccc(Cl)c(Cl)c1)n1cccn1,-5%,-1%,2.7µM*,2%,2%,-13%
Cc1cc(N/N=C2/CCCc3ccccc32)nc2ccccc12,-4%,?,7.6µM*,29%,-5%,-2%
Cc1ccc(/C=N/NC(=O)c2ccc(N(C)S(=O)(=O)c3ccccc3)cc2)cc1,.,0%,8.5µM*,-1%,-38%,.
COc1ccc(-n2c(C)cc(C(=O)COC(=O)c3ccc(O)cc3O)c2C)cc1,.,-16%,?,-4%,-4%,.
O=C(CSc1nnc(Nc2ccccc2)s1)NC1CC1,.,0%,?,0%,5%,.
COc1ccc(-c2csc(Nc3cccc(C)n3)n2)cc1C,.,1.6µM*,3.4µM*,2.2µM*,?,.
O=C(CCSCc1cccc(Cl)c1)NCc1ccccc1Cl,.,.,-17%,.,.,.
COc1cccc(C(=O)NCC(c2ccc(N(C)C)cc2)N2CCCC2)c1OC (stereo not drawn),.,.,1%,.,.,.
COc1cc(C(=O)NCC(c2ccc3c(c2)OCO3)N2CCN(C)CC2)cc(OC)c1OC (stereo not drawn),.,.,1%,.,.,.
CC(C)c1ccc(NC(=O)N2CCc3ccccc3C2)cc1,13µM*,4µM*,11µM*,?,?,1%
CCn1cc(C2=NC(C(C)C)CO2)c2ccccc21 (stereo not drawn),15%,-1%,-14%,-3%,?,0%
O=C1OCCC1Sc1nnc(-c2ccc(O)cc2)o1 (stereo not drawn),-6%,-2%,?,2%,1%,-10%
CC(=C/c1ccco1)/C=N/N1CCN(c2ccccc2)CC1,?,1.8µM*,2.7µM*,2.5µM*,?,10µM*
SMILES,SMN2 splice up,Rab9 prom act,FLuc modulator,NPC1 prom act,ELG1 genotoxic,KinaseGlo FLuc
CCN1/C(=C/C=C/c2sc3ccccc3[n+]2CC)Sc2ccccc21,.,-45%,21µM*,-40%,?,.
Cn1c(=O)c(C(=O)NCc2ccccc2)c(O)c2ccccc21,.,?,17µM*,?,-1%,.
Cc1ccc(/C=N/NC(=O)c2cccnc2)s1,.,12%,?,13%,12%,.
CCc1ccc(C(=O)c2cn(CC(=O)Nc3cccc(OC)c3)c3cc4c(cc3c2=O)OCO4)cc1,-8%,.,-2%,.,.,.
CCCN1C(=O)c2ccc(C(=O)Nc3cc(C)ccc3O)cc2C1=O,.,?,3.4µM*,2.2µM*,?,.
COc1ccc(-c2nc(C#N)c(NCCc3ccccc3)o2)cc1OC,16µM*,?,6.7µM*,?,8.2µM*,-8%
Cc1cccc(CSc2ccc(-c3ccco3)nn2)c1,?,?,12µM*,?,?,-2%
CC(C)CNC(=O)c1cc(-c2ccc3c(c2)OCO3)on1,.,0.5µM*,1.9µM*,0.56µM*,?,.
CCOc1ccc(-c2nc(CCl)cs2)cc1OC,-10%,8%,17µM*,10%,?,0%
CC(C)Cc1cc(C(=O)Nc2c(F)cc(F)cc2Br)no1,12%,3%,?,-6%,?,4%
Fc1cccc(CSc2nc3ncccc3[nH]2)c1,16%,?,?,24%,-1%,-10%
CCc1nc(-c2ccc(C)c(S(=O)(=O)N3CCN(c4ccc(C(C)=O)cc4)CC3)c2)no1,.,.,-9%,.,.,.
COc1ccc(N=c2oc3ccccc3cc2C(=O)Nc2ccccn2)cc1OC,10%,?,24µM*,?,?,-14%
COc1ccc(CN(C(=O)c2cc3ccccc3oc2=O)C2CCCCC2)cc1OC,25%,17%,27µM*,20%,2%,-5%
O=C1C2C3C=CC(CC3)C2C(=O)N1/N=C/c1c[nH]c2ccccc12 (stereo not drawn),92%,?,9.5µM*,?,25%,-2%
CC(=O)Nc1ccc2nc(NC(=O)c3cccnc3)sc2c1,.,?,12µM*,?,11%,-15%
Cc1cc2c(cc1S(=O)(=O)N(C)CC(=O)Nc1cccc(C#N)c1)OCC(=O)N2,.,.,3%,.,.,.
Cc1ccc2c(c1)/C(=N/OC(=O)c1ccc(F)cc1)CCS2,6%,2%,6µM*,-2%,-3%,-7%
COCCN(C(=O)Cc1cccs1)c1nnc(-c2cccnc2)s1,-19%,16%,-1%,-4%,1%,-2%
Cc1cc(=O)n2[nH]c(C)cc2n1,-15%,3%,2%,-4%,0%,1%
CCC(C)n1c(/C=C/c2ccccc2)nc2ccccc21 (stereo not drawn),13%,3%,12µM*,-2%,0%,1%
COc1cc(/C=N/NC(=S)Nc2cccc(S(=O)(=O)N(C)C)c2)ccc1O,21%,0%,2.7µM*,-3%,1%,14%
CCOc1ccc(OCC)c(NC(=O)c2nnn(CC(=O)Nc3cc(Cl)ccc3OC)c2N)c1,-22%,.,-7%,.,.,.
Cc1cc(C(=O)CSc2nnnn2-c2ccccc2)c(C)n1CC1CCCO1 (stereo not drawn),13µM*,1.6µM*,2.7µM*,2.5µM*,?,-3%
Cn1c(C2CCCCC2)nc2cc(N)ccc21,.,-1%,-20%,0%,2%,.
CC1CCc2c(nc3sc4c(c3c2N)CCCC4)C1 (stereo not drawn),?,?,4.8µM*,?,2%,-14%
O=C(NCc1ccccc1)c1ccc(NC(=O)c2nsc3ccccc23)cc1,.,.,6µM*,.,.,.
